# According to the supplement of paper PMC3334620:
# Whole data set: some 33,000 sequences, median “E-score (-0.5 to 0.5)” near -0.016, cut for the highest 2% near 0.3. What follows is part of a selection rich in the highest values, with near analogues and random picks from the rest.
# Target: T1, Yer184c (UniProt P39961)
# T1 sequence: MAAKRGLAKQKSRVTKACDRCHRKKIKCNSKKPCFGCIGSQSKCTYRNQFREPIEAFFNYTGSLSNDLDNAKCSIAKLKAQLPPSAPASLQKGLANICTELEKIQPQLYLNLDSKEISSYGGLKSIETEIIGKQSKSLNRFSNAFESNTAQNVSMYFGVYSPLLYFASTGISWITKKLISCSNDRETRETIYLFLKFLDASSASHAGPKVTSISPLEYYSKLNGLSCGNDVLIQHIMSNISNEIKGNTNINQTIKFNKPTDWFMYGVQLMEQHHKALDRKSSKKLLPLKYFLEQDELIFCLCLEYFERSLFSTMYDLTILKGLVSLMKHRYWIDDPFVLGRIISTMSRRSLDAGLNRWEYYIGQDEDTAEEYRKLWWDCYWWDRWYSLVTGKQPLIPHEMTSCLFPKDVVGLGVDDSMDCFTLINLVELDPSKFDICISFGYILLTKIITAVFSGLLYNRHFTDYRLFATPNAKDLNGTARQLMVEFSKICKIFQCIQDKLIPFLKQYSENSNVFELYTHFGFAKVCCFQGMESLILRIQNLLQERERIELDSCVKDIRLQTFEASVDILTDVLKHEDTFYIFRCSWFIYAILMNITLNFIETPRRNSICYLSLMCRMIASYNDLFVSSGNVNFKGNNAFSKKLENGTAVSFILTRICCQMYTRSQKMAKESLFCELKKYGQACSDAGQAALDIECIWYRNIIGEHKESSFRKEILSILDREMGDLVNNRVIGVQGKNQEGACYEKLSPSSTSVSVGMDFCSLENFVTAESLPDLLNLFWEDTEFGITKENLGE
# Experiment: PBM E-score (8-mer binding enrichment) (E-score (-0.5 to 0.5)); higher = stronger / more preferred TF binding
# Conditions: protein concentration: 100 nM; construct: GST-full length
# Method in brief: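 Universal all-10-mer Agilent arrays, fresh or stripped once, were converted to double-stranded form by primer extension. GST-tagged yeast transcription factors from PURExpress in vitro transcription/translation, full-length or DNA-binding domain only, were applied at about 100-200 nM and detected with fluorescent anti-GST. After masliner normalisation, the Universal PBM Analysis Suite scored each ungapped eight-base word together with its reverse complement by E-score.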
row,Sequence,PBM E-score
1,GCCTGCTA,-0.0406
2,ACCGTTGG,-0.244
3,ATTGCCGA,0.311
4,CCCACGAC,-0.199
5,TCGTACCA,0.099
6,ACGACCGG,0.0371
7,CCGTCAAA,0.0576
8,TGTTGTAA,0.148
9,GTTAGAGA,-0.0529
10,ATCCGCAT,0.111
11,CCGGGGAA,0.267
12,GATTCCGA,0.33
13,AGGCGCCG,0.207
14,ATGCCGTC,0.0209
15,GACTCCGA,-0.0256
16,ATAACAAA,0.357
17,GCTACAGA,-0.185
18,CCTGCGAG,0.00158
19,ATGTTCAA,0.134
20,AATATATA,0.267
21,TACCGAAA,0.204
22,GGTCTTAA,-0.104
23,CTAGTAAC,-0.0898
24,AATGGGTC,-0.184
25,AGCGCCCG,0.113

row,Sequence,PBM E-score
1,GCCGGAAA,0.426
2,CAGCCGGC,0.391
3,GTGAGGGA,-0.252
4,AGTGGCCC,-0.153
5,AGGGGCAT,-0.358
6,ACCGAAGA,0.344
7,ATGGTATA,-0.0158
8,GGATTCGA,-0.0994
9,ATCATTAA,0.307
10,GTTCGCGA,0.311
11,CGCGGCAA,0.274
12,AAGAGCAA,-0.0457
13,GTATGATA,0.226
14,CTCATTAA,0.067
15,CGGGACCA,-0.098
16,TAGAAATA,0.126
17,GCGGCGTA,-0.0609
18,ACGAACTA,0.157
19,ATCCGAAT,0.419
20,AGTTCGAT,-0.0396
21,CCGGCTGC,0.331
22,CCTCCGCA,-0.247
23,ATTTTCCG,0.4
24,CCCGGCCA,0.209
25,CGCATTAG,-0.101

row,Sequence,PBM E-score
1,ACTGTTGA,-0.0706
2,TCATTAAA,0.343
3,CCGAAAAG,0.31
4,CGTCCCCC,-0.275
5,GCCTGTGA,-0.282
6,TTCAAAAA,0.228
7,AACCGGCC,0.318
8,GCTCCGCA,0.0792
9,CATCCGGG,0.223
10,ACATACCA,-0.12
11,TATGCCGA,0.28
12,TTAGGAAA,0.146
13,AAGTTTGG,0.113
14,AAACGGAC,-0.00077
15,AGAGACAT,-0.0279
16,ACTCGGAA,0.341
17,GCGGCTAA,0.186
18,AGGTCGGG,-0.168
19,ACGTTCCG,0.0307
20,ACTCCGGG,0.265
21,ACTTCATA,-0.0295
22,TATAATAA,0.324
23,GTCGGACA,0.193
24,GCGGCTGA,-0.0974
